Test results published in PubChem BioAssay (Tox21).
Results filed as inconclusive are left out. Where a call stands in place of a potency, no number is given. Active and inactive are the calls of the source. Calls follow the shape of the full dose curve.
Potency is read from the fitted curve at half-maximal effect.

The compounds below were run against Retinoic acid receptor RXR-alpha (Homo sapiens) (UniProt P19793) (assay: qHTS assay to identify small molecule agonists of the RXR signaling pathway (AID 1159527; also: nearly all actives have a fitted effect of over 35% in size)). Settings: HEK293T RXRa-UAS-bla, beta-lactamase ratio, 16 h; series mostly up to 76.8 µM.
Chain of Retinoic acid receptor RXR-alpha (Homo sapiens) (P19793 whole entry, looked up): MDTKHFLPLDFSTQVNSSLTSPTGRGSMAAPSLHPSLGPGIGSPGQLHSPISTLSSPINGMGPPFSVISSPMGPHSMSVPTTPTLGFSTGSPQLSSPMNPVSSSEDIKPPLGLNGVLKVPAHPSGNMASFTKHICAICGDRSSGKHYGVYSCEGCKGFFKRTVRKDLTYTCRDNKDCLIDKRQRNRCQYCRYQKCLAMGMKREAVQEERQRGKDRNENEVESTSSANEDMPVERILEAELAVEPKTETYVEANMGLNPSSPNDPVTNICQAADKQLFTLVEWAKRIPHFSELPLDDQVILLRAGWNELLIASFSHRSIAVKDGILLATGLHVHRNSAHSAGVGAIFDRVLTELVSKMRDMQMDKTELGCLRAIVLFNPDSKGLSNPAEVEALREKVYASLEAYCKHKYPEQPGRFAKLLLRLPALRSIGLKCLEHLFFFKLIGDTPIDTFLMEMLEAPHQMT
Description: U.S. Tox21 Program National Center for Advancing Translational Sciences [NCATS] NIH Chemical Genomics Center [NCGC] U.S. Environmental Protection Agency [EPA] National Institutes of Environmental Health Sciences [NIEHS] National Toxicology Program [NTP] U.S. Food and Drug Administration [FDA] Tox21 Assay Overview: The Retinoid X receptor (RXR), a nuclear hormone receptor expressed in liver, spleen, placenta, epidermis, central nervous system. These receptors are able to form homo and heterodimers with other nuclear receptors and due to this heterodimerizing ability, RXR functions as master regulators producing diverse physiological effects. Three subtypes of RXR exist; alpha, beta and gamma. Retinoid X receptor alpha (RXR-alpha) has potential roles in metabolic signaling pathways, skin alopecia, dermal cysts, cardiac development, insulin sensitization etc. Therefore screening environmental chemicals on RXR-alpha signaling can be used for the studies focused on such therapeutic applications. For quantification of RXR-alpha ligands signaling, GeneBLAzer RXR alpha-UAS-bla HEK 293T (Life Technologies, Carlsbad, CA) cells containing a beta-lactamase reporter-gene under control of Retinoid X receptor-alpha response element were used to screen Tox21 10K library.
Tox21 Assay Protocol Summary: RXR-alpha HEK 293T cells were dispensed at 2,000 cells/6 uL of assay medium containing 2% charcoal-stripped FBS using a Multidrop Combi (ThermoFisher Scientific, Waltham, MA) dispenser. The assay was performed in black wall/clear-bottom 1536-well plates (Greiner Bio-One North America Inc. Monroe, NC). 9-cis retinoic acid was used as a positive control in the agonist mode screen. After the assay plates were incubated at 37 C and 5% CO2 for 5 hr, 23 nL of compounds dissolved in DMSO, positive controls or DMSO only were transferred to the assay plate by a Pintool station (Kalypsys, San Diego, CA). The assay plates were incubated at 37 C and 5% CO2 for 16 hr. One uL of LiveBLAzer B/G FRET substrate (Life Technologies) was added using a Flying Reagent Dispenser (Aurora Discovery, San Diego, CA) and the plates were incubated at room temperature for 2 hr. Fluorescence intensity (405 nm excitation, 460/530 nm emission) was measured using an Envision plate reader (PerkinElmer, Shelton, CT).
With `CC(C)(C)OOC(C)(C)CCC(C)(C)OOC(C)(C)C` the Potency was “inactive”.
`CC(CC(C(N)=O)(c1ccccc1)c1ccccc1)N(C)C` (stereo not given) was tested, and the Potency was “inactive”.
`CCc1cnc(C2=NC(C)(C(C)C)C(=O)N2)c(C(=O)O)c1` (stereo not given) was tested, and the Potency was “inactive”.
In the case of `CN(C)N`, the Potency is reported as “inactive”.
With `Clc1ccc2ccccc2c1` the Potency was “inactive”.
For `O=C(CCl)CCl`, the Potency was “inactive”.
For `c1ccc2c(c1)-c1cccc3cccc-2c13`, the Potency was “inactive”.
`CC(C)(c1ccccc1)c1cc(-n2nc3ccccc3n2)c(O)c(C(C)(C)c2ccccc2)c1` was tested, and the Potency was “inactive”.
For `NNCCO`, the Potency was “inactive”.
`SCc1ccccc1` was tested, and the Potency was “inactive”.
For `CCC1(CC)C(=O)NC(=O)NC1=O`, the Potency was “inactive”.
For `O=C(Cc1ccccc1)OCCc1ccccc1`, the Potency was “inactive”.
With `O=S(=O)(c1ccccc1)c1ccccc1` the Potency was “inactive”.
For `CC(C)C1(C)N=C(c2ncccc2C(=O)O)NC1=O` (stereo not given), the Potency was 43.5 µM (active).
With `CCCCCl` the Potency was “inactive”.
`CCCC[N+]1(C)[C@@H]2CC(OC(=O)[C@H](CO)c3ccccc3)C[C@H]1[C@@H]1O[C@@H]12` (stereo not given in full) was tested, and the Potency was “inactive”.
In the case of `Nc1ccc2c(c1)Cc1ccccc1-2`, the Potency is reported as “inactive”.
For `CCCCC#N`, the Potency was “inactive”.
With `C=C(C)C(=O)OCCCCOC(=O)C(=C)C` the Potency was “inactive”.
In the case of `Nc1cccc2ccccc12`, the Potency is reported as “inactive”.
`CN1CC[C@]23c4c5ccc(O)c4O[C@H]2[C@@H](O)CC[C@H]3[C@H]1C5` was tested, and the Potency was “inactive”.
For `CNC(=O)Oc1cccc(N=CN(C)C)c1`, the Potency was “inactive”.
For `C=CC(=O)OCC`, the Potency was “inactive”.
`CN[C@@H](C)[C@H](O)c1ccccc1` was tested, and the Potency was “inactive”.
With `NC(=O)CF` the Potency was “inactive”.
With `CCC1(C2=NCCN2)Cc2ccccc2O1` (stereo not given) the Potency was “inactive”.
For `CCCCCCCCCCCCN=C(N)N`, the activation was 1.85% [at 2.71 µM] (inactive).
`O=C([O-])c1ccccn1.O=C([O-])c1ccccn1.O=C([O-])c1ccccn1.[Cr+3]` was tested, and the Potency was “inactive”.
In the case of `COC1CC(=C(c2cccs2)c2cccs2)C[N+](C)(C)C1` (stereo not given), the Potency is reported as “inactive”.
In the case of `CCOC(=O)c1cncn1C(C)c1ccccc1` (stereo not given), the Potency is reported as “inactive”.
In the case of `CC[N+]1(CCOC(=O)C(O)(c2ccccc2)c2ccccc2)CCCCC1`, the Potency is reported as “inactive”.
For `COc1ccccc1N1CCNCC1`, the Potency was “inactive”.
`O=C(O)C(Cl)(Cl)Br` was tested, and the Potency was “inactive”.
In the case of `CCCCC(CC)COC(=O)c1c(Br)c(Br)c(Br)c(Br)c1C(=O)OCC(CC)CCCC` (stereo not given), the Potency is reported as “inactive”.
With `CN1C[C@H](C(=O)N[C@]2(C)O[C@@]3(O)[C@@H]4CCCN4C(=O)[C@H](Cc4ccccc4)N3C2=O)C=C2c3cccc4[nH]cc(c34)C[C@H]21` the Potency was “inactive”.
For `CC(O)CN1CCN(CC(=O)[O-])CCN(CC(=O)[O-])CCN(CC(=O)[O-])CC1.[Gd+3]` (stereo not given), the Potency was “inactive”.
In the case of `O=C(O)C(F)(F)C(F)(F)C(F)(F)C(F)(F)C(F)(F)F`, the Potency is reported as “inactive”.
In the case of `CC(=O)OC(c1ccccc1)C(Cl)(Cl)Cl` (stereo not given), the Potency is reported as “inactive”.
In the case of `Oc1cccc(Cl)c1`, the Potency is reported as “inactive”.
`OCCSSCCO` was tested, and the Potency was “inactive”.
